More than one record can exist for a structure, and the calls need not agree. Active and inactive are the calls of the source. Rule for the calls: active = hit-call score of the fitted dose curve at least 0.9, where 1 is the maximum; inactive = score below 0.9.
Assay: ATG_MRE_CIS: Attagene CIS-FACTORIAL HepG2 Assay for human Metal Responsive Element (MRE) (AID 2282954)
Details: HepG2 MRE cis-reporter transcription, Attagene multiplex; actives raise or lower the signal
Outline: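 Endogenous MRE-dependent transcription read as reporter mRNA in transiently transfected human HepG2 cells at 24 h. RNA reverse-transcribed, PCR-amplified, labelled and resolved by capillary electrophoresis; gain or loss relative to DMSO.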

Compound	outcome	AC50
NC(N)=NC(N)=NCCc1ccccc1	inactive	
CC/C=C\CCOC(=O)C(C)C	inactive	
CCC=C(C)C=O	inactive	
C=C1CC[C@H]2O[C@]2(C)CC[C@@H]2[C@@H]1CC2(C)C	inactive	
CCC(=O)OC/C=C(\C)CCC=C(C)C	inactive	
CCO[Si](CCC#N)(OCC)OCC	inactive	
CC(C)(O)CCc1ccccc1	inactive	
CC(=O)C1C(=O)C=C(C)OC1=O (configuration not stated)	inactive	
CCc1cccc(O)c1	inactive	
CC(CO)(CO)[N+](=O)[O-]	inactive	
CCC(C)(C)C1CCC(OC)CC1 (configuration not stated)	inactive	
C=CC(=O)OCC(CO)(COC(=O)C=C)COC(=O)C=C		5.67 µM (active)
CN(C)c1ccc(C=O)cc1	inactive	
CC1=CCC(C(C)(C)O)CC1 (configuration not stated)	inactive	
CC(=O)CC(=O)N(C)C	inactive	
CCCc1ccc(O)cc1	inactive	

Compound	outcome	AC50
C=C1CC/C=C(\C)CC[C@@H]2[C@@H]1CC2(C)C	inactive	
C=CC(C)(CCC=C(C)C)OC(=O)CC (configuration not stated)	inactive	
CCCCCCCCCCOC(=O)c1ccccc1C(=O)OCCCCCCCC	inactive	
CC(O)COCC(C)O (configuration not stated)	inactive	
NC(=O)c1c(Cl)cccc1Cl	inactive	
c1ccc2c(c1)-c1ccc3ccc4cccc5cc-2c1c3c45	inactive	
CC1=C(C=O)C(C)(C)CCC1	inactive	
CC(C)OB(OC(C)C)OC(C)C	inactive	
COc1ccc2[nH]cc(CCNC(C)=O)c2c1	inactive	
CCC(=O)OCC=Cc1ccccc1	inactive	
CC(C)CCOC(=O)CC(C)C	inactive	
C#C[C@]1(O)CC[C@H]2[C@@H]3CCc4cc(O)ccc4[C@H]3CC[C@@]21C	inactive	52.1 µM (active) [middle of 4 runs]
O=c1cc[nH]cc1	inactive	
CCC(C)(CCCC(C)C)OC(C)=O (configuration not stated)	inactive	
O=C1OCc2ccccc21	inactive	
